# S1P4 ag: S1P4 receptor agonists, primary screen, cell-based; Sphingosine 1-phosphate receptor 4 (Homo sapiens), O95977; S1P4-expressing cell line, agonist reporter assay; activation, % at 4.98 µM; hit rate 0.35% among 220,000; in the data active = activation above about 11%
# AI-2 QS modul: Vibrio harveyi AI-2 quorum sensing modulators, primary screen, JMH597 strain, luminescence/OD600 ratio; Vibrio harveyi JMH597 AI-2 luminescence/OD600 ratio, 9 h; active compounds read low; strain lacks LuxN and CqsS sensors; 0 = neutral-control median; hit rate 0.4% among 300,000; activity change, % at 7.5 µM; AID 2094, 2009; in the data active = activity change below about -75%, passing the limit was not always enough;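 note: luminescence divided by OD600 gain over 9 h not by final OD600 alone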
# Hsp70 activator: Hsp70 transcriptional activators, primary screen, cell-based, HeLa, Hsp70 promoter luciferase, luminescence, 10 µM; hit rate 0.04% among 200,000; HeLa Hsp70 promoter luciferase reporter; scaled: vehicle 0, proteasome-inhibitor control 100%; activation, % at 10 µM;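 active = activation above the mean across all tested compounds plus 3 SD, cutoff set per campaign, cut at about 5.5% in these data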
# S1P3 antagonist: S1P3 receptor antagonists, primary screen, cell-based; Sphingosine 1-phosphate receptor 3 (Homo sapiens), Q99500; CHO S1P3 NFAT-BLA reporter, FRET fluorescence, antagonist mode; inhibition, % at 4.98 µM; hit rate 0.27% among 170,000;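 active = inhibition above the plate cutoff, the mean inhibition of test wells on that plate plus 3 SD, cut at about 28% in these data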;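 note: cells challenged with S1P at its EC80 of 0.8 µM; blue over green emission ratio from cleaved BLA substrate after 4 h stimulation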
# S1P4 antagonist: S1P4 receptor antagonists, primary screen, cell-based | S1P4-expressing cells, antagonist mode, reporter read-out | hit rate 0.26% among 220,000 | Sphingosine 1-phosphate receptor 4 (Homo sapiens), O95977 | inhibition, % at 4.98 µM; in the data active = inhibition above about 29%
# S1P4 agonist cf: S1P4 receptor agonists, retest, confirmation, cell-based, high throughput. shares compounds with S1P4 ag. S1P4 agonist cell-based reporter assay. activation, % at 4.98 µM. hit rate 7% among 740; in the data active = activation above about 12%
# S1P1 ag: S1P1 receptor agonists, human, counter-screen for S1P4 agonist project, cell-based. activation, % at 4.98 µM. S1P1 agonist cell-based assay, activation. shares compounds with S1P4 ag. hit rate 4% among 740. AID 1563, 2009; in the data active = activation above about 21%
# Target sequence (P21453 whole entry, looked up): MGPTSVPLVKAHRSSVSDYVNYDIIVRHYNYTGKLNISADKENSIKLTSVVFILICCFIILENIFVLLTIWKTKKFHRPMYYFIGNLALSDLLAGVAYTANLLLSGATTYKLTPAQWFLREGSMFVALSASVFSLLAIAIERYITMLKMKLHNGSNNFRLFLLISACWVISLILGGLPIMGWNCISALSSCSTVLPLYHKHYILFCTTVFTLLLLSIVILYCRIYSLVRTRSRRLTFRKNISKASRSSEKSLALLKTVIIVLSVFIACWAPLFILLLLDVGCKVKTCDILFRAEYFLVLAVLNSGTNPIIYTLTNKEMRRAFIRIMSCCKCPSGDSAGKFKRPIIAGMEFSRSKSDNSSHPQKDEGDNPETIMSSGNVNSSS
# Hits are given with their value; - = inactive; ? = inconclusive; . = not tested or not shown; ! = not confirmed by another sample. A selection: hits, their analogues and other compounds. The true share with any hit is near 0.97%.
SMILES,S1P4 ag,AI-2 QS modul,Hsp70 activator,S1P3 antagonist,S1P4 antagonist,S1P4 agonist cf,S1P1 ag
CC(C)c1csc(CN2CCN(Cc3ccc(F)c(F)c3)C(CCO)C2)n1 (stereo not drawn),42,-,-,-,-,-,-
COC(=O)N/N=C(\CCC(=O)O)c1cccs1,27,-,.,-,-,-,-
O=C(Sc1cccc2cccnc12)c1ccccc1Br,.,-,.,.,.,.,.
CCN(Cc1nc(-c2cccc(C)c2)no1)C(=O)c1ccco1,.,-,.,.,.,.,.
CCCCNC(=O)CC1S/C(=N/N=C/c2ccc(OC)cc2)NC1=O (stereo not drawn),12,-,-,-,-,-,-
CCCNC(=O)Cn1sc2nc(C)cc(C)c2c1=O,-,-,.,-,-,.,.
CC(C)c1ccc(/C=C2\C(=O)N(CCN3CCOCC3)C(=S)N2C)cc1,43,-,-,-,-,-,-
CCC(C(=O)OCC(=O)Nc1c(Cl)cccc1Cl)c1ccccc1 (stereo not drawn),15,-,-,-,-,-,-
CC(C)(C)C(=O)NC1(C(F)(F)F)NC(=O)N(c2ccccc2F)C1=O (stereo not drawn),-,-,.,-,-,.,.
COc1ccc(/C=C(\NC(=O)c2ccccc2)C(=O)NCCN2CCOCC2)cc1,.,-,.,.,.,.,.
C/C(=N/NC(=O)c1nnn(-c2nonc2N)c1COc1ccccc1)c1ccc(O)cc1,.,-,.,.,.,.,.
O=C(CN1CCOCC1)Nc1scc2c1c(=O)oc1ccccc12,23.4,-,.,-,-,-,-
O=C(O)c1ccc(N=c2oc3cc(O)ccc3cc2C(=O)NCc2ccccc2)cc1,38,-,-,-,-,-,-
COc1cc(C2NC(=O)C(C#N)=C(Nc3cccc(C)c3)S2)ccc1O (stereo not drawn),22!,-,.,-,-,-,-
O=C(NC1CCN(Cc2ccccc2)CC1)c1cccc(S(=O)(=O)Nc2cc(C(F)(F)F)ccc2Cl)c1,25,-,-,-,-,-,-
Cc1[nH]c2ccccc2c1CCC(N)=O,-,-,-,-,-,.,.
O=C(C#Cc1cccc([N+](=O)[O-])c1)c1ccccc1,-,-,-,.,-,.,.
COC(=O)CCCNc1ncccc1[N+](=O)[O-],48,-,-,-,-,-,-
Cc1ccc(NC(=O)COC(=O)[C@H](C)N2C(=O)C3CC=CCC3C2=O)cc1S(=O)(=O)N(C)C (stereo partly drawn),16,-,-,-,-,-,-
CCOc1ccc(/C=C(\C#N)C(=O)c2c(C)[nH]c3ccccc23)cc1OC,-,-,-,-,-,.,.
NC(=O)c1cc2ccc(O)cc2oc1=Nc1ccccc1,33,-,-,-,-,-,-
N#CC1=C(N)Oc2cc(N)ccc2C1C1CCCCC1 (stereo not drawn),14,-,-,-,-,-,-
N#Cc1c(-n2cccc2C=O)sc2c1CCCC2,18.6,-,-,-,-,14.4,-
CCCc1cc(=O)oc2cc(OCC(=O)NCCc3ccc(S(N)(=O)=O)cc3)ccc12,.,-,.,.,.,.,.
Cc1cc(NC(=O)C2C3C(=O)N(Cc4ccc(Cl)cc4)C(C(=O)NCc4ccccc4)C34C=CC2(C)O4)no1 (stereo not drawn),18,-,-,.,-,-,-
SMILES,S1P4 ag,AI-2 QS modul,Hsp70 activator,S1P3 antagonist,S1P4 antagonist,S1P4 agonist cf,S1P1 ag
S=C(NCc1ccccc1)NCc1ccccn1,-,-,.,-,-,.,.
Nc1ccccc1SCC1CSc2nc3ccccc3c(=O)n21 (stereo not drawn),14,-,-,-,-,-,-
Cc1cccc(Cn2c(=O)n(Cc3ccco3)c(=O)c3ccccc32)c1,-,-,-,-,-,.,.
N#Cc1c(N)nc2c(c1-c1ccncc1)CCCCC2,135,-,-,-,-,-,-
O=C(NC(Cc1c[nH]c2ccccc12)C(=O)O)c1ccc(F)cc1 (stereo not drawn),-,-,-,-,-,.,.
COc1ccc(CCNC(=O)Nc2ccccc2[N+](=O)[O-])cc1,21,-,-,-,-,-,-
COc1ccc(NS(=O)(=O)c2cn(C)nc2C)cc1,.,-,.,.,.,.,.
COc1ccc(/C(C)=N/NC(=O)CNC(=O)c2cccs2)cc1OC,30,-,-,-,-,-,-
Cc1ccccc1-n1c(SCC(=O)N/N=C/C=C/c2ccccc2[N+](=O)[O-])nc2ccccc2c1=O,14,-,-,-,-,-,-
O=C(O)COc1ccccc1/C=C1\SC(=S)N(c2cccnc2)C1=O,-,-,.,-,-,.,.
CCOC(=O)Cc1nnc2c(Nc3ccccc3F)nc3nonc3n12,38,-,-,-,-,-,-
Cc1ccc(C)c(NC(=O)CCC(=O)N/N=C/c2cc([N+](=O)[O-])ccc2O)c1,-,-,-,-,-,.,.
Cc1cc(NC(=O)C2C3C(=O)N(Cc4ccc(Cl)cc4)C(C(=O)NC4CCCCC4)C34C=CC2(C)O4)no1 (stereo not drawn),-,-,-,.,-,.,.
CCOc1ccc(-c2nnn(CC(=O)NCc3ccccc3)n2)cc1,19.1,-,-,-,-,-,-
CC(=O)Nc1nnc(CCS(=O)(=O)c2ccc(C)c(C)c2)s1,-,-,-,-,-,.,.
COc1ccc(-c2cc(C(F)(F)F)nc(S(C)(=O)=O)n2)cc1,-,-,-,.,-,.,.
O=C(Cn1cnc2cc([N+](=O)[O-])ccc2c1=O)Nc1ccc2c(c1)OCO2,24,-,-,-,-,-,-
O=C(Cc1cccs1)NCCS(=O)(=O)N1CCN(c2cccc(Cl)c2)CC1,.,-,.,.,.,.,.
CCC(=O)NC(=S)NNC(=O)COc1ccc(Br)cc1,-,?,-,-,-,.,.
Cc1cc(=S)nc(-c2ccccn2)[nH]1,-,-,.,-,-,.,.
COc1ccc(S(=O)(=O)N2CCN(S(=O)(=O)c3ccc(C(F)(F)F)cc3)CC2)cc1C,-,-,-,-,-,.,.
CC(C)CC(=O)NC(c1ccccc1Cl)c1c(O)ccc2ccccc12 (stereo not drawn),13,-,-,-,-,-,-
CC(=O)C(Cl)C(=O)Nc1ccccc1 (stereo not drawn),-,.,-,-,-,.,.
CS(=O)(=O)Nc1ccc(C(=O)N2CCN(c3ccccc3)CC2)cc1,56,-,-,.,-,-,-
O=C(CSCCc1ccccn1)Nc1ccccn1,-,-,-,-,-,.,.
COc1ccc(C(CC(=O)Nc2cc(C)ccn2)N2Cc3ccccc3C2=O)cc1 (stereo not drawn),.,-,.,.,.,.,.
CCC(C)NC(=O)c1cnc2n(c1=O)CCS2 (stereo not drawn),25.0,.,-,-,-,-,-
CC(C)n1cc(CN2CCN(CCc3ccccc3)C(CCO)C2)cn1 (stereo not drawn),14,-,-,-,-,-,-
CC(C)c1ccc(C(=O)NCCCN2CCOCC2)cc1,.,-,.,.,.,.,.

# High-throughput results: PubChem BioAssay, several laboratories
